An excerpt weighted towards active compounds, which were near 4.7% of everything screened.
TRHR agonist-1 – activates the human TRH receptor; AID 493084; activation, % at 2 µM; TRHR cells, calcium flux fluo-8, FDSS agonist mode; 360,000 compounds, 0.18% hits; in the data active = activation above about 30%; note: 0% is about no effect
Target sequence (P34981 whole entry, looked up): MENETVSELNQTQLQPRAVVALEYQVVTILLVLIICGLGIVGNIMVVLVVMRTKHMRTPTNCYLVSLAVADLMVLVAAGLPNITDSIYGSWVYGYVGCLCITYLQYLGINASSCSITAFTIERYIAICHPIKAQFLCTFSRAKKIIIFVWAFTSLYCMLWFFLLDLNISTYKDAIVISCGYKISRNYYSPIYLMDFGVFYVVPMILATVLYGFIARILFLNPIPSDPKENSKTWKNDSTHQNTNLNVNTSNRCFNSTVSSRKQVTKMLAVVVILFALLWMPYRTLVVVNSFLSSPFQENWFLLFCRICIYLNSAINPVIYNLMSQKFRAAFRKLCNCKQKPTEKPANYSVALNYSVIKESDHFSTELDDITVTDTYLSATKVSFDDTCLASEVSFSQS
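TRHR-expressing cells, plated overnight in medium with 10% serum, were loaded with fluo-8 calcium dye at room temperature. After a 10 s baseline, library compound was pin-added and calcium release was recorded kinetically (ex 480/em 530) as agonist response.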
D1 antagonist – blocks dopamine activation of the human D1 receptor; P21728; HEK293 TREx D1 cells, calcium flux, dopamine EC80; active compounds read low; activity change, negative = inhibition, % at 10 µM; 360,000 compounds, 3.2% hits; AID 504652; in the data active = activity change below about -30%; note: % is set by controls: 0 for no effect and ±100 for the full control effect
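Tetracycline-induced HEK293 T-REx cells with force-coupled D1 receptor were loaded with a no-wash calcium dye. Compound was added after a 10 s baseline and read kinetically for 180 s; EC80 dopamine was then added and calcium flux followed another 180 s.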
D1 ag – agonists of human D1 dopamine receptor; P21728; HEK293 T-REx D1 cells, calcium flux, agonist mode; activation, % at 2 µM; 360,000 compounds, 1% hits; in the data active = activation above about 30%; note: 0% is about no effect
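Inducible HEK293 T-REx D1 cells, force-coupled to calcium signalling, were plated at 4000 cells/well with tetracycline and held overnight at 30 C. After no-wash calcium dye loading, compound-evoked calcium rise over 180 s flagged agonists.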
D1 PAM – human D1 dopamine receptor positive modulation | P21728 | HEK293 TREx D1 cells, calcium flux, dopamine EC20 potentiation | potentiation, % at 10 µM | 360,000 compounds, 0.036% hits | AID 504651; in the data active = potentiation above about 30%; note: 0% is about no effect
TRHR enhancer-1 – allosterically enhances the human TRH receptor; TRHR cells, fluo-8 calcium fluorescence, EC20 TRH enhancement; P34981; AID 493056; 360,000 compounds, 0.66% hits; enhancement, % at 2 µM; in the data active = enhancement above about 30%; note: 0% is about no effect
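Enhancer read-out: after compound pinning and an initial kinetic agonist-mode read, an EC20 of TRH (10 nM final) was injected and fluo-8 calcium signal (Ex 480/Em 530) followed at 1 s/cycle for 100 cycles in TRHR-expressing cells.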
TRHR enhancer-2 – human TRH receptor allosteric enhancement confirmation. shares compounds with TRHR enhancer-1. TRH receptor cell assay, enhancer confirmation qHTS. activity change, negative = inhibition, % at 46.1 µM. 970 tested, under 10 active. AID 493076;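 note: compound effect scored on response to added TRH at EC20 of 10 nM; 0% is about no effect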
TRHR agonist-2 – confirmation of human TRH receptor agonists; shares compounds with TRHR enhancer-1; TRHR-expressing cells, agonist activation read-out; Potency, µM (highest dose often 46.1 µM), for inactives: top-dose activation, most hits filed as activators; 970 compounds, 8% hits; AID 493078; note: potency is the fitted concentration of half-maximal effect; 0% is about no effect; nearly all actives have a fitted effect of over 75% in size
* hit, by the source's call; ? = inconclusive; . = no result given. Unless noted, calls come from the whole dose curve; as a rule, active = well fitted curve in the direction sought with a large enough effect; inconclusive = small, poorly fitted or top-dose-only effect, or another doubt; inactive = no such curve, though single readings can be large; an effect the other way counts as inactive or inconclusive.

SMILES | TRHR agonist-1 | D1 antagonist | D1 ag | D1 PAM | TRHR enhancer-1 | TRHR enhancer-2 | TRHR agonist-2
CCS(=O)(=O)N1CCc2cc(C(=O)NCc3ccccc3OC)ccc21 | -0.7 | 3.2 | -0.5 | -0.8 | -5.1 | . | .
C=CCN(Cc1cn(C)nc1-c1cccc(Cl)c1)C1CCS(=O)(=O)C1 (stereo not given) | 0.5 | 0.8 | 0.1 | -2.4 | 46.2* | -2.5 | -0.4%
COc1ccccc1NC1=C(Cl)C(=O)N(C2CCCCC2)C1=O | 0.0 | -88.2* | 1.2 | -2.1 | 45.8* | 9.7 | 4.1%
CCn1c(C(=O)NCc2ccc(F)cc2)cc2oc3ccccc3c21 | -0.7 | 3.8 | -0.9 | -2.4 | 0.2 | . | .
Cc1c2ccccc2nc2c(F)c(NCCO)c(F)c(F)c12 | 37.1* | 4.7 | 29.3 | -4.7 | 11.2 | 7.7 | 16.4µM*
O=C(c1ccc(F)cc1)C1CCN(C(=O)Nc2ccccc2Cl)CC1 | 0.1 | 3.6 | 2.9 | -1.9 | 49.8* | -2.2 | 1.2%
Cc1ccc2c(c1)c(Sc1ccccc1)c(CC(=O)O)n2C | 99.0* | 8.4 | 2.6 | 8.0 | 20.4 | -6.9 | 1.2%
CN(c1ccc(C(=O)N2CCN(c3ccc(F)cc3)CC2)cc1)S(C)(=O)=O | 1.0 | 0.2 | -1.0 | -4.7 | 56.0* | -6.4 | -0.7%
CCOc1ccc(S(=O)(=O)N2CCCC2)cc1 | -0.3 | . | -2.2 | -0.8 | -1.2 | . | .
CCCCc1nc2cc(C(=O)N3CCNC(=O)C3CC(=O)OC)ccc2o1 (stereo not given) | 0.0 | 16.7 | 0.2 | -2.0 | 89.1* | 0.1 | -0.7%
Cc1cc([N+](=O)[O-])ccc1NC(=O)c1ccco1 | -0.6 | -6.8 | 5.7 | 0.4 | 46.0* | -3.2 | 0.3%
NS(=O)(=O)c1ccc(CCNC(=O)Cn2c(=O)c3cccn3c3ccc(F)cc32)cc1 | 0.4 | -13.1 | 11.2 | -2.2 | -3.4 | . | .
CCOc1ccc(-n2nc(CO)c(C(=O)NCc3ccccn3)n2)cc1 | 0.2 | 5.6 | 0.9 | -1.9 | -0.6 | . | .
COc1ccccc1N1CCN(/N=C\c2ccccc2)CC1 | -0.4 | 4.9 | 5.7 | -5.5 | 2.5 | . | .
CCc1ccc(CN(C)CC(O)COc2cccc3ccccc23)cc1 (stereo not given) | -0.3 | 9.5 | -0.8 | 0.5 | 42.3* | ? | 0.8%
O=C(OCC(=O)N1CCN(c2ccccc2)CC1)c1ccc2ccccc2n1 | 0.0 | -10.5 | 0.6 | 4.7 | 41.1* | 0.9 | -0.7%
O=C(Nc1ccccc1F)C(Cc1ccccc1)N1Cc2ccccc2C1=O (stereo not given) | -0.3 | 7.0 | 0.1 | -0.7 | 12.1 | . | .
Cc1c(Cl)cccc1NC(=O)c1ncn(-c2ccccc2)n1 | 0.5 | 8.2 | 1.3 | 0.0 | -5.4 | . | .
CN1C(=O)c2cccc3c(N(C)C)ccc(c23)C1=O | 44.4* | -1.9 | 59.6* | 2.4 | 8.1 | 6.6 | 16.4µM*
O=C(Nc1c(Cl)cccc1Cl)c1cc(-c2ccc3c(c2)OCO3)on1 | 1.7 | -17.3 | 6.7 | -1.1 | -3.8 | . | .
CC(C)(C)c1ccc(-c2csc(NNC3=NCCCCC3)n2)cc1 | 0.4 | . | -0.2 | 0.6 | 55.1* | 7.0 | 5.8%
CCCNC(=O)c1nnsc1S(=O)c1ccc(Cl)cc1 (stereo not given) | 9.0 | 19.7 | 2.2 | -0.8 | -2.3 | . | .
Cc1ccc(Cl)cc1NC(=O)COC(=O)CC(C)(C)CC1=NS(=O)(=O)c2ccccc2N1 | 0.1 | 12.7 | 6.0 | -3.1 | 1.0 | . | .
Cc1nnc(NC(=O)c2sc3nc(-c4cccs4)cc(C(F)(F)F)c3c2N)s1 | 51.7* | -30.1* | 361.2* | -2.4 | 2.1 | 5.5 | ?
CC(=O)Nc1ccc(CN(C)CC2CCCN(CCc3cccc(C(F)(F)F)c3)C2)cc1 (stereo not given) | 0.8 | -5.0 | 4.1 | -2.6 | -0.5 | . | .
SMILES | TRHR agonist-1 | D1 antagonist | D1 ag | D1 PAM | TRHR enhancer-1 | TRHR enhancer-2 | TRHR agonist-2
COc1ccc(N/N=C(\C#N)C(N)=O)cc1 | -0.3 | 5.9 | 1.2 | 4.7 | 45.5* | 9.8 | 1.3%
Cc1cc(C)c(Cn2c3ccccc3c3cnn(CC(=O)NCc4ccc(Cl)cc4)c(=O)c32)c(C)c1 | 0.4 | 6.8 | 4.2 | -2.1 | 12.8 | . | .
O=S(=O)(Nc1cc(F)ccc1F)c1ccc2[nH]c3c(c2c1)CCCCC3 | 0.3 | 2.4 | 7.2 | 1.6 | 2.7 | . | .
CCCCOc1ccc(/C=C/C(=O)Nc2ccc([N+](=O)[O-])cc2C)cc1 | 3.7 | -3.8 | 4.0 | -2.3 | -2.0 | . | .
Cc1cc(C)nc(NN2C(=O)/C(=C/c3ccc(O)cc3)SC2=S)n1 | 35.8* | 18.8 | 42.9* | -0.8 | 7.2 | -6.0 | 20.6µM*
COCCNC(=O)c1ccc(-c2nc(CS(=O)(=O)c3ccccc3)c(C)o2)cc1 | -0.6 | -15.3 | 2.5 | -0.1 | -4.7 | . | .
NS(=O)(=O)c1ccc(C(=O)Nc2ccc(-c3nc4cccnc4s3)cc2)cc1 | 0.6 | 12.9 | 0.7 | 8.5 | 44.2* | -8.6 | 0.9%
Cc1ccc(C(=O)CSc2nc3cc(C(=O)NC4CCCC4)ccc3c(=O)n2CC2CCCO2)cc1 (stereo not given) | 1.0 | 4.2 | 1.2 | 3.5 | -1.9 | . | .
O=C(NCCCN1CCCCC1)C1CCC(CNS(=O)(=O)c2cccc3nsnc23)CC1 (stereo not given) | 1.0 | 5.0 | 0.4 | 0.2 | 47.6* | -0.5 | -0.8%
CCOC(=O)c1cc(-c2ccccc2)n(CC(=O)NC(C)(C)C)c1C | -1.6 | 5.0 | -1.3 | -2.0 | 57.1* | -10.6 | -0.3%
COc1ccccc1CNC(=O)COC(=O)Cc1cccs1 | -1.3 | 7.7 | 1.6 | 0.0 | 42.7* | -6.5 | 1.0%
CCCn1c2ccccc2c2nnc(SC(CC)C(=O)Nc3sc4c(c3C#N)CCCC4)nc21 (stereo not given) | 25.5 | . | -1.7 | -2.8 | 8.3 | 3.9 | -0.7%
Cc1ccccc1C(=O)Nc1cc(S(=O)(=O)N2CCCCC2)ccc1N1CCN(C)CC1 | 0.4 | 5.4 | 5.4 | -1.8 | -1.1 | . | .
Cc1ccc(C)c(NC(=O)Cc2coc3cc(C)cc(C)c23)c1 | 0.9 | -18.3 | 2.8 | 5.5 | -2.5 | . | .
Cc1ccc2c(c1)C(=O)C(=O)N2Cc1ccc(OCCC(C)C)cc1 | -2.1 | -5.3 | 1.8 | -1.4 | 2.9 | . | .
COc1ccc(/C(C)=N/NC(=O)CNC(=O)c2ccco2)cc1 | -0.2 | 15.3 | -1.1 | 3.1 | 45.7* | -2.2 | 0.9%
COc1ccc(/C=C2\SC(=S)N(c3cccnc3)C2=O)cc1 | 0.1 | 8.1 | 4.6 | 3.4 | -11.6 | . | .
S=C(Nc1ccc(Br)cc1)N1CCCC1 | 0.0 | -8.8 | 4.5 | -1.9 | 41.3* | -2.8 | -0.4%
COCCCNC(=O)CN1C(=O)c2c(c3ccccc3n2C)C1c1ccc(OC)cc1 (stereo not given) | -0.4 | 6.0 | 0.3 | -2.2 | -4.5 | . | .
CCN(CC)c1ccc(/C=C2\CCC(/C=N/NC(=O)c3ccc(=O)n(C)c3)=C2N2CCOCC2)cc1 | 35.9* | 12.6 | 73.8* | 7.1 | 11.0 | 9.0 | ?
CCOC(=O)c1c(NC(=O)Cn2c(C)nc3ccccc32)sc2c1CCC2 | -0.8 | 3.2 | 6.4 | -4.1 | 60.1* | -5.3 | 5.5%
O=S(=O)(c1ccccc1)N1CCN=C1SCc1cccnc1 | 0.0 | -9.3 | -0.8 | 2.8 | 5.0 | . | .

From PubChem BioAssay
